Assay results: PubChem BioAssay (EPA / NIEHS)
The source holds several records for some structures; these can differ, active in one and inactive in another. Active and inactive are the calls of the source. How the source made its calls: active means hit-call score of the fitted dose curve at least 0.9, where 1 is the maximum; inactive means score below 0.9.

What was measured:
[1] = ATG_AP_1_CIS: Attagene CIS-FACTORIAL HepG2 Assay for human Activator Protein 1 (AP-1) (AID 2282931); conditions: HepG2 Attagene cis-factorial AP-1 reporter mRNA; actives raise or lower the signal
How it was run: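 Reporter transcripts were measured 24 h after dosing by RT-PCR and capillary electrophoresis of fluorescent fragments. Cells: HepG2 carrying transfected cis-regulated reporter constructs reading endogenous factor activity. Gain or loss fitted against DMSO.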

[2] = ATG_AP_2_CIS: Attagene CIS-FACTORIAL HepG2 Assay for human Activator Protein 2 (AP-2) (AID 2282932); conditions: HepG2 AP-2 cis-reporter, Attagene transcription factor profiling; actives raise or lower the signal
How it was run: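 Bidirectional curve fitting against DMSO was applied to reporter mRNA signals from HepG2 cells 24 h after dosing. Cis-promoter reporter units, transiently transfected, were read by RT-PCR plus capillary electrophoresis.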

[3] = target: Transcription factor E2F1 (Homo sapiens) (UniProt Q01094); assay: ATG_E2F_CIS: Attagene CIS-FACTORIAL HepG2 Assay for human E2F Transcription Factor 1 (AID 2282935); conditions: HepG2 Attagene cis-reporter, E2F reporter RNA transcripts; actives raise or lower the signal
How it was run: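 Multiplexed cis-reporter assay: HepG2, transient transfection, 24 h dosing, mRNA quantitation by labeled RT-PCR and CE.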

[4] = APR_HepG2_P-H2AX_72hr: Apredica 72-hour HepG2 Assay for H2AX Phosphorylation (AID 2282916); conditions: imaging, actives raise or lower the signal;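 further: phospho-histone H2A.x immunostain intensity per cell marking DNA damage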
How it was run: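 HepG2; cpd 0.39–200 uM ×10 conc, duplicates; 0.5% DMSO; 72 hr. Fix 3.7% formaldehyde 30 min RT, 0.5% Triton X-100 10 min. Anti-phospho-H2A.x 1:200 + Hoechst 2 ug/mL, 60 min RT; ArrayScan imaging.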

[5] = APR_HepG2_MitoMembPot_72hr: Apredica 72-hour HepG2 Assay for Mitochondrial Membrane Potential (AID 2282917); conditions: imaging, actives raise or lower the signal
How it was run: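 HepG2 cells exposed 72 h to compounds at 0.39–200 uM (0.5% v/v DMSO, duplicates); MitoTracker Red CMXRos 250 nM loaded 30 min before 3.7% formaldehyde fixation, imaged by HCS fluorescence. Bidirectional fit versus DMSO.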

[6] = APR_HepG2_MitoticArrest_72hr: Apredica 72-hour HepG2 Assay for Mitotic Arrest (AID 2282918); conditions: high-content imaging, actives raise or lower the signal
How it was run: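 HepG2 cells were exposed for 72 hr to compound at 0.39–200 uM (10 concentrations, duplicate) in 0.5% v/v DMSO, fixed in 3.7% formaldehyde, immunostained for phospho-histone H3 with Hoechst 33342 and imaged by high-content fluorescence; bidirectional fits versus DMSO.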

[7] = APR_HepG2_MicrotubuleCSK_72hr: Apredica 72-hour HepG2 Assay for Microtubule CSK Stabilty (AID 2282919); conditions: HepG2 microtubule cytoskeleton, high-content imaging, actives raise or lower the signal
How it was run: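 HepG2 human liver cells were dosed for 72 h at ten concentrations from 0.39 to 200 uM in duplicate (0.5% v/v DMSO final). Fixed, permeabilized cells were immunostained for alpha-tubulin (Cy5) with a Hoechst counterstain and imaged at 20x.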

[8] = APR_HepG2_P-H2AX_24hr: Apredica 24-hour HepG2 Assay for H2AX Phosphorylation (AID 2282920); conditions: high-content imaging, actives raise or lower the signal
How it was run: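 HepG2 human liver cells were exposed for 24 hr to compounds at 0.39–200 uM in duplicate, with 0.5% v/v DMSO final. Fixed cells were immunostained for phospho-histone H2A.x plus Hoechst 33342, imaged by HCS fluorescence, and fitted bidirectionally against DMSO.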

[9] = APR_HepG2_StressKinase_72hr: Apredica 72-hour HepG2 Assay for Stress Kinase (AID 2282921); conditions: HepG2 stress kinase (phospho-c-Jun) imaging, actives raise or lower the signal
How it was run: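 Dose 0.39–200 uM (10 pts, duplicate), 0.5% DMSO; 72 h; fix 3.7% formaldehyde 30 min RT; Triton permeabilize; anti-phospho-c-Jun/Cy3 + Hoechst 60 min RT; image 20x; fit gain/loss vs DMSO.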

[10] = APR_HepG2_StressKinase_24hr: Apredica 24-hour HepG2 Assay for Stress Kinase (AID 2282922); conditions: HepG2 stress kinase (phospho-c-Jun) imaging, actives raise or lower the signal
How it was run: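 HepG2 cells exposed 24 hr to compound at 0.39–200 uM (10 concentrations, duplicate), 0.5% v/v DMSO final. Fixed in 3.7% formaldehyde, permeabilized with Triton X-100, immunolabeled for phospho-c-Jun with Hoechst 33342; HCS fluorescence imaging, bidirectional fit versus DMSO.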

[11] = APR_HepG2_p53Act_72hr: Apredica 72-hour HepG2 Assay for p53 Activation (AID 2282923); conditions: high-content imaging, actives raise or lower the signal;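 further: average cellular p53 protein immunofluorescence intensity in HepG2 cells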
How it was run: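 10-pt conc. 0.39–200 uM, duplicate, 0.5% DMSO; 72 hr exposure; 3.7% formaldehyde fix, 0.5% Triton perm; sheep anti-p53/Cy5 + Hoechst; ArrayScan 20x, 6 images/well; gain/loss fit vs DMSO.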

[12] = APR_HepG2_MitoMass_72hr: Apredica 72-hour HepG2 Assay for Mitochondrial Mass (AID 2282924); conditions: high-content imaging, actives raise or lower the signal;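 further: MitoTracker Red CMXRos stain intensity per cell imaged as mitochondrial mass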
How it was run: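 HepG2 cells were exposed for 72 hr to compounds at 0.39–200 uM (ten concentrations, duplicate, 0.5% v/v DMSO final). Live cells were stained with 250 nM MitoTracker Red CMXRos for 30 min, then fixed in 3.7% formaldehyde and imaged by HCS fluorescence.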

[13] = APR_HepG2_NuclearSize_72hr: Apredica 72-hour HepG2 Assay for Nuclear Size (AID 2282925); conditions: high-content imaging, actives raise or lower the signal
How it was run: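 HepG2 cells were exposed to compounds at ten concentrations from 0.39 to 200 uM (duplicate, 0.5% DMSO final) for 72 hr. After fixation in 3.7% formaldehyde, nuclei were stained with Hoechst 33342 (2 ug/mL) and imaged at 20x.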

[14] = ATG_CRE_CIS: Attagene CIS-FACTORIAL HepG2 Assay for human cAMP Responsive Element (CRE) binding protein 3 (AID 2282926); conditions: HepG2 CRE cis-reporter, Attagene multiplexed mRNA; actives raise or lower the signal
How it was run: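 HepG2 cells transiently transfected with a multiplexed reporter library (CRE-driven unit among them) were dosed for 24 h. Reporter mRNA was quantified by RT-PCR, fluorescent labelling, HpaI digestion and capillary electrophoresis, with bidirectional fitting against DMSO baseline.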

[15] = target: CCAAT/enhancer-binding protein beta (Homo sapiens) (UniProt P17676); assay: ATG_C_EBP_CIS: Attagene CIS-FACTORIAL HepG2 Assay for human CCAAT/Enhancer Binding Protein (C/EBP) beta (AID 2282927); conditions: HepG2 Attagene cis-factorial transcription factor reporter; actives raise or lower the signal
How it was run: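 Following a 24 h incubation with test chemical, transfected HepG2 cells yielded RNA whose reporter transcripts were quantified by RT-PCR and fluorescent capillary electrophoresis, with DMSO serving as baseline for bidirectional fitting.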

[16] = ATG_CMV_CIS: Attagene CIS-FACTORIAL HepG2 Assay for human CMV (Internal Marker) (AID 2282928); conditions: HepG2 CMV promoter reporter, transcription factor profiling; actives raise or lower the signal;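 further: endpoint acts as a background internal control marker rather than a target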
How it was run: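 Cell system: HepG2, transiently transfected multiple reporter units under cis promoters. Exposure: 24 h. Detection: RT-PCR, FAM labeling, HpaI digestion, capillary electrophoresis. Analysis: bidirectional, DMSO baseline.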

[17] = ATG_DR4_LXR_CIS: Attagene CIS-FACTORIAL HepG2 Assay for human Liver X Receptor (LXR), DR4 submotif (AID 2282929); conditions: HepG2 Attagene DR4 cis-reporter, mRNA transcription; actives raise or lower the signal
How it was run: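 Readout: reporter transcript fluorescence after RT-PCR and capillary electrophoresis, fitted bidirectionally against DMSO controls. Human HepG2 liver cells carried transiently transfected multiplexed reporter constructs; endogenous transcription factor activity measured 24 h post-dosing.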

[18] = target: Aryl hydrocarbon receptor (Homo sapiens) (UniProt P35869); assay: ATG_Ahr_CIS: Attagene CIS-FACTORIAL HepG2 Assay for human Aryl Hydrocarbon Receptor (Ahr) (AID 2282930); conditions: HepG2 AhR cis-factorial reporter transcription; actives raise or lower the signal
How it was run: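 Values derive from bidirectional fitting against DMSO negative control. Underlying signal: cis-element reporter mRNA in transiently transfected HepG2, harvested 24 h post-dose and measured by RT-PCR plus capillary electrophoresis.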

[19] = target: Retinoic acid receptor alpha (Homo sapiens) (UniProt P10276); assay: ATG_DR5_RAR_CIS: Attagene CIS-FACTORIAL HepG2 Assay for human Retinoic Acid Receptor Alpha (RARE), DR5 submotif (AID 2282934); conditions: HepG2 Attagene cis-factorial RARE DR5 reporter, mRNA; actives raise or lower the signal;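 on AC50: reporter responds to endogenous RAR alpha beta and gamma in HepG2 not RARA alone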
How it was run: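 Endpoint fitted in both directions relative to DMSO as negative control. It reflects DR5 cis-element reporter mRNA induction in transiently transfected HepG2 cells, measured 24 h after dosing through RT-PCR and fluorescent capillary electrophoresis.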

[20] = ATG_BRE_CIS: Attagene CIS-FACTORIAL HepG2 Assay for human Bone Morphogenetic Protein (BMP) Response Element (BRE) (AID 2282933); conditions: HepG2 BMP response element reporter, Attagene transcription factor profiling; actives raise or lower the signal
How it was run: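 Endogenous transcription factor activity read in transiently transfected HepG2 cells after 24 h chemical exposure. Bidirectional curve fitting against DMSO; readout is reporter transcript level by RT-PCR with capillary electrophoresis of labelled products.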

Measured: AC50

Transcription factor E2F1 (Homo sapiens), sequence (Q01094 whole entry, looked up): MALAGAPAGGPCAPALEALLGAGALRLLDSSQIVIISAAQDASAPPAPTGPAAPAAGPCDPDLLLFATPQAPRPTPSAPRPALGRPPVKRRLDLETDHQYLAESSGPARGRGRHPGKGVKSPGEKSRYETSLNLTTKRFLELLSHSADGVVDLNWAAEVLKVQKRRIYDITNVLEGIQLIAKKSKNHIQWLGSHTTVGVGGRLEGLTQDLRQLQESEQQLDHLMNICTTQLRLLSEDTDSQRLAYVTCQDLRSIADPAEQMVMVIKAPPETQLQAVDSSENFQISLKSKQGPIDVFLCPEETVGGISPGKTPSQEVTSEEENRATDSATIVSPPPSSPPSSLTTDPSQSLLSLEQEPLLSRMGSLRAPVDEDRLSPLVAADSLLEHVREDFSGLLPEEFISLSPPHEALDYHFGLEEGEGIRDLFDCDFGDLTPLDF
CCAAT/enhancer-binding protein beta (Homo sapiens), sequence (P17676 whole entry, looked up): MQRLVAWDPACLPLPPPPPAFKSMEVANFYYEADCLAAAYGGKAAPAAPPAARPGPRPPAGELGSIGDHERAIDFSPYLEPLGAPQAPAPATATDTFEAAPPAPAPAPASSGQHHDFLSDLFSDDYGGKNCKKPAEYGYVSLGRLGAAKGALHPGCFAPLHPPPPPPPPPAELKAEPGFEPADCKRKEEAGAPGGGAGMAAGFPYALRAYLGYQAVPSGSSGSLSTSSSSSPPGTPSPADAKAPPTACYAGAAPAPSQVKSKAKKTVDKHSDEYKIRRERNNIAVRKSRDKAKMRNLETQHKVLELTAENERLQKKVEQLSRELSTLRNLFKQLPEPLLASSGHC
Aryl hydrocarbon receptor (Homo sapiens), sequence (P35869 whole entry, looked up): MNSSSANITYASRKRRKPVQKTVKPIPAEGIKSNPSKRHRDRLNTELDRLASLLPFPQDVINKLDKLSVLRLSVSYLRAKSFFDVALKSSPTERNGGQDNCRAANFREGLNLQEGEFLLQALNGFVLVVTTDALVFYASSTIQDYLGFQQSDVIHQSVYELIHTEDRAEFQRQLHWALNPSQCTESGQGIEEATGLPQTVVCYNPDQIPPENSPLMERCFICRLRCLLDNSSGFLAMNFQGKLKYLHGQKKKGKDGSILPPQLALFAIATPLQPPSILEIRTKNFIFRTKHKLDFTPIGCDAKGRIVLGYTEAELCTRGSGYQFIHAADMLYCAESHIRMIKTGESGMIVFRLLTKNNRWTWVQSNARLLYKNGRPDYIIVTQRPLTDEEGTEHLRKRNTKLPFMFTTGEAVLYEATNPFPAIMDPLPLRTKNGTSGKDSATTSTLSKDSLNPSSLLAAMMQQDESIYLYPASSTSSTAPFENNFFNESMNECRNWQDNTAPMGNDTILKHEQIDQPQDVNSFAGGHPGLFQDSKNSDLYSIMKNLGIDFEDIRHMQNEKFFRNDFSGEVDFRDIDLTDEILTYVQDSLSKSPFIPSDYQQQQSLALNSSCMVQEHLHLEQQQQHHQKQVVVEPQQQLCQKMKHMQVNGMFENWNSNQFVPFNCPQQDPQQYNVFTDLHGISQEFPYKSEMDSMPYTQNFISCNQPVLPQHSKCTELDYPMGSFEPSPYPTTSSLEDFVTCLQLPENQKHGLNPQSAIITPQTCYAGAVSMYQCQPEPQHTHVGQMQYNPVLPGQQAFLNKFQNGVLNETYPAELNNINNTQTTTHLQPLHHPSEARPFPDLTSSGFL
Retinoic acid receptor alpha (Homo sapiens), sequence (P10276 whole entry, looked up): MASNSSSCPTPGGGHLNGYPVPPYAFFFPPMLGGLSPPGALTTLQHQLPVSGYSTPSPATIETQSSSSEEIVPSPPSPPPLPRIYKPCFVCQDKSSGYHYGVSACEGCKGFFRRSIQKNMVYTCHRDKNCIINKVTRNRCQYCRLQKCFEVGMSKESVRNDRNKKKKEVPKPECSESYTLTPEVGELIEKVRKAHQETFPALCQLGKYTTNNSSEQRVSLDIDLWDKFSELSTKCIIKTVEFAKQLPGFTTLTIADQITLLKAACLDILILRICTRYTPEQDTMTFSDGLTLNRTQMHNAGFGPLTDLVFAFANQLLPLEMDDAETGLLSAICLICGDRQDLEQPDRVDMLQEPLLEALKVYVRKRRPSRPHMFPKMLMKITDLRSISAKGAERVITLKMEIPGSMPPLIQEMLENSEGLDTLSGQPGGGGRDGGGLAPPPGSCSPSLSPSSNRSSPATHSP

Oc1cc(Cl)ccc1Oc1ccc(Cl)cc1Cl
inactive: [1] | [2] | [3]
active: [2] 20.7 µM

CC(C)N(C(=O)COc1nnc(C(F)(F)F)s1)c1ccc(F)cc1
active: [6] 169 µM | [9] 113 µM | [14] 31.9 µM | [1] 50 µM
not listed: [20]
inactive: all other assays above

CN1CSC(=S)N(C)C1
active: [4] 4.12 µM | [7] 66.4 µM | [8] 21.8 µM | [10] 26.3 µM | [12] 57.2 µM | [14] 50 µM
not listed: [20]
inactive: all other assays above

N#Cc1c(Cl)c(Cl)c(Cl)c(C#N)c1Cl
active: [8] 0.322 µM | [19] 0.167 µM
inactive: all other assays above

O=C(Nc1ccccc1)Nc1cnns1
active: [4] 93.6 µM | [6] 91.6 µM | [7] 78 µM | [16] 50 µM | [17] 82.7 µM | [1] 50 µM | [20] 50 µM
inactive: all other assays above
